An excerpt weighted towards active compounds, which were near 5.7% of everything screened.
L3MBTL1 block: blocks human L3MBTL1 | AlphaScreen L3MBTL1–H3K9me1 peptide binding | 230,000 compounds, 0.66% hits | AID 485360 | Potency, µM (series often up to 57.1 µM), for the others: at the highest dose activity, negative = inhibition, actives largely listed as inhibitors; also: potency is read from the fitted curve at half-maximal effect; % is scaled to controls: 0 for no effect and ±100 for the full control effect; nearly all actives have a fitted effect of over 60% in size
Target sequence (Q9Y468 whole entry, looked up): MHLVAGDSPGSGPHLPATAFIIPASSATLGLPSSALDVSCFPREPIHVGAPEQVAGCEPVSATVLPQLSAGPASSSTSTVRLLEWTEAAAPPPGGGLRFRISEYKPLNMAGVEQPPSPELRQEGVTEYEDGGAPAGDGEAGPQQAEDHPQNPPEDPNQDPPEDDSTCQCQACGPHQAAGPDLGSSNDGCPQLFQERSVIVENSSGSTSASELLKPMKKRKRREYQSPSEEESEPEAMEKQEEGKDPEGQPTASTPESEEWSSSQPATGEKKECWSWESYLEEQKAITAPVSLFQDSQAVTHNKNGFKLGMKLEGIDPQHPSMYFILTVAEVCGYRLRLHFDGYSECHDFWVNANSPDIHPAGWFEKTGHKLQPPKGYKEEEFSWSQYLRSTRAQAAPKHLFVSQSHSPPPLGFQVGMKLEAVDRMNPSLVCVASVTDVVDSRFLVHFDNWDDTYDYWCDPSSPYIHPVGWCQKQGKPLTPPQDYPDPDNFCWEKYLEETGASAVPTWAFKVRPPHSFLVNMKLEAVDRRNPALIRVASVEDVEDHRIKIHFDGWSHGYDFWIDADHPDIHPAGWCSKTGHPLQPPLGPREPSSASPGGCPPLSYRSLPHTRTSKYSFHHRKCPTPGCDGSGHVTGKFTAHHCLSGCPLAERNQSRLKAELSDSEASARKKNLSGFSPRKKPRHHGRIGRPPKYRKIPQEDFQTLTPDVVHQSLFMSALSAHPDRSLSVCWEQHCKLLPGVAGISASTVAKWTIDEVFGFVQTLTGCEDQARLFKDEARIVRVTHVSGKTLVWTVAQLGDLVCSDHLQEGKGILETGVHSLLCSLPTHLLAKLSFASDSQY
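L3MBTL1 (50 nM) pre-complexed 30 min with biotinylated H3(1-15)K9me1 peptide (75 nM), then compounds added for 30 min at room temperature; AlphaScreen streptavidin donor/nickel chelate acceptor beads (10 ug/mL final) read after 30 min dark incubation.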
HP1b binding inh: HP1-beta chromodomain-methylated histone interaction inhibition; 390,000 compounds, 0.56% hits; Potency, µM (highest dose often 114 µM), for the others: at the highest dose activity change, negative = inhibition, most hits filed as inhibitors; AlphaScreen HP1-beta / biotin-H3K9me3 peptide binding; also: potency is read from the fitted curve at half-maximal effect; nearly all actives have a fitted effect of over 70% in size
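AlphaScreen: HP1-beta (50 nM) preformed 30 min with biotin-H3(1-18)K9me3 peptide (50 nM) in PBS pH 7.4, 0.01% Tween-20. Compound added for 30 min at RT, then streptavidin donor/nickel chelate acceptor beads (10 ug/mL) for 30 min.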
PI5P4Ka inh: PI5P4K alpha (human) kinase inhibition; PI5P4Kalpha enzyme, ADP-Glo luminescence, 60 min; hits give low values; max response, %; 330,000 compounds, 1.2% hits; AID 652105; active = max response of -50% or lower; inconclusive = between -30% and -50%; inactive = -30% or higher; also: value at the top dose of about 77 µM; % is scaled to controls: 0 for no effect and ±100 for the full control effect
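Controls without substrate or without enzyme flank wells where PI5P4Kalpha converts substrate using 5 microM ATP (final). Incubation lasts 60 minutes at room temperature; ADP formed is read by ADP-Glo luminescence.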
JMJD2E inh: blocks human JMJD2E demethylase activity; B2RXH2; 230,000 compounds, 1.6% hits; JMJD2E catalytic domain, FDH-coupled NADH fluorescence (FDH is formaldehyde dehydrogenase); Potency, µM (highest dose often 57.1 µM), without a hit: top-dose activity change, negative = inhibition, most hits filed as inhibitors; active = well fitted inhibition curve with a large enough effect, not every such curve was filed as active; inconclusive = small, poorly fitted or top-dose-only effect, or another doubt; inactive = no such curve, though single readings can be large or run the other way;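 also: potency is read from the fitted curve at half-maximal effect; 0% = wells with enzyme and -100% = buffer wells without enzyme; nearly all actives have a fitted effect of over 50% in size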
BAZ2B block: blocks human BAZ2B; Potency, µM (top dose mostly 114 µM), for inactives: at the highest dose activity change, negative = inhibition, most hits filed as inhibitors; 360,000 compounds, 4.4% hits; Q9UIF8; AlphaScreen BAZ2B-H3K14Ac peptide displacement; AID 504333; also: potency is read from the fitted curve at half-maximal effect; % is scaled to controls: 0 for no effect and ±100 for the full control effect; nearly all actives have a fitted effect of over 60% in size
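Protein-peptide AlphaScreen: BAZ2B 50 nM, b-H3K14Ac 50 nM, 1x PBS pH 7.4 + 0.01% Tween-20. Preincubation 30 min RT; cpd 30 min RT (top 110 uM); beads 20 min RT, light-protected.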
JMJD2A Tudor: JMJD2A Tudor domain (human) inhibition; O75164; AlphaScreen JMJD2A-Tudor / H3K4me3 peptide binding; Potency, µM (doses to about 114 µM), inactives show top-dose activity change, negative = inhibition, actives largely listed as inhibitors; 390,000 compounds, 4.4% hits; AID 504339; also: potency is read from the fitted curve at half-maximal effect; % is scaled to controls: 0 for no effect and ±100 for the full control effect; nearly all actives have a fitted effect of over 50% in size
Starred values were filed as active, the others as inactive; ? = inconclusive; nt = no result shown; [ ] = remark or other dose. Unless noted, calls follow the shape of the dose curve; as a rule, active = well fitted inhibition curve with a large enough effect; inconclusive = small, poorly fitted or top-dose-only effect; inactive = no such curve, though single readings can be large or run the other way.

SMILES	L3MBTL1 block	HP1b binding inh	PI5P4Ka inh	JMJD2E inh	BAZ2B block	JMJD2A Tudor
CN=c1scc(C)n1/N=C/c1ccc2c(c1)OCO2	nt	-37%	-6	1%	40µM*	?
COc1ccc(NC2CCCN(C(=O)c3ccc4[nH]c(C)c(C)c4c3)C2)cc1OC (centres undefined)	nt	-8%	3	nt	45µM*	?
CNC(=O)CSc1nnc(COc2ccc([N+](=O)[O-])cc2)n1C	nt	60%	-1	?	56µM*	-6%
O=C(C1=C[C@@H](c2ccccc2)C[C@@H](OCc2ccc(CO)cc2)O1)N1CCN(Cc2ccc3c(c2)OCO3)CC1	-18%	3%	3	-6%	?	-33%
CCOc1ccc2nc(SCC(=O)NCc3ccc(OC)c(OC)c3)[nH]c2c1	1%	-14%	-19	4%	-12%	-24%
O=C(Cc1cccc2ccccc12)N/N=C/c1ccc(OC(=O)/C=C/c2ccco2)cc1	25µM*	10%	?	4%	-35%	-18%
COc1ccc(NC2CCCN(C(=O)C3(C)CCCCC3)C2)cc1 (centres undefined)	nt	-13%	11	nt	32µM*	-35%
O=C(CC1C(=O)NCCN1Cc1cccc(F)c1)NC1CCCCC1 (centres undefined)	nt	35%	1	nt	-9%	-10%
CCCCN(CC)CCCNC(=O)c1cn(CC)c2ccc(S(=O)(=O)N3CCOCC3)cc2c1=O	nt	16%	nt	nt	nt	-14%
COc1ccc(CNCc2ccco2)cc1OCc1ccccc1	-7%	?	nt	4%	79µM*	13µM*
Nc1c(-c2nc(-c3ccccc3)no2)nnn1CC(=O)Nc1cccc(F)c1	nt	24%	nt	nt	-21%	?
Cc1cnc(C(=O)OCC(=O)Nc2oc(-c3ccccc3)c(-c3ccccc3)c2C#N)cn1	-2%	-11%	nt	9%	-57%	56µM*
CC(=O)c1cccc(OC(=O)Oc2cccc(C(C)=O)c2)c1	nt	52%	5	nt	nt	-11%
CCc1c(C)sc2c1CCN(C(=O)Nc1ccccc1C(F)(F)F)C2c1ccccc1 (centres undefined)	nt	-2%	nt	nt	-10%	-20%
CCc1nnc(NC2=NCCC2)s1	nt	17%	11	?	?	71µM*
CCOC(=O)c1sc(NC(=O)c2nc(SC)ncc2Cl)c(C(=O)OCC)c1C	nt	23%	nt	nt	-3%	-11%
COCCCOc1cc(NCc2ccccc2)c2ncn(C(C)C)c2c1	-19%	-34%	9	nt	nt	56µM*
COC(=O)c1cc(NC(=O)c2cccs2)ccc1N1CCOCC1	16%	-2%	7	-7%	-3%	50µM*
CCNC(=S)NCCN1CCCCC1	nt	53%	0	6%	-3%	1%
Clc1ccc(OCCSc2ncccn2)c(Br)c1	113%	130%	16	-8%	251%	128%
c1ccc(CCCN2CCN(c3ccccn3)CC2)cc1	-5%	?	2	nt	?	25µM*
Cc1cc(Cl)c(OCCOCCN2CCC(C)CC2)c(Br)c1	11%	-20%	-7	-27%	?	7.9µM*
Cc1ccc(Sc2ccc([N+](=O)[O-])cc2[N+](=O)[O-])nc1	-15%	-14%	4	-4%	45µM*	?
COc1ccccc1OCC(=O)N(Cc1ccc(Cl)cc1)CC1CCCO1 (centres undefined)	nt	13%	nt	nt	0%	-12%
Cc1ccc(C)c(NC(=O)CSc2n[nH]c(-c3ccccn3)n2)c1	nt	15%	-1	nt	4.5µM*	1.3µM*
Fc1ccc(CNCc2ccccc2C(F)(F)F)cc1	17%	49%	16	-2%	6%	-1%
O=C(N/N=C/c1cc(Cl)ccc1O)c1cccnc1	-75%	52%	-1	nt	7.9µM*	45µM*
Cc1c(Cl)cccc1NC(=O)Cn1nc(C(F)(F)F)c2c1CCC2	nt	22%	nt	nt	2%	-5%
CCOC(=O)C(NC(=O)c1cccnc1)(Nc1cccc(C)n1)C(F)(F)F (centres undefined)	nt	28%	-2	-3%	1%	-4%
O=C(O)c1ccccc1-c1ccc(/C=c2\sc3nc4cc(Br)cnc4n3c2=O)o1	13µM*	6.3µM*	nt	-28%	40µM*	3.2µM*
